Screens: PubChem BioAssay, National Center for Advancing Translational Sciences (NCATS)
Pf growth 96h: inhibits malaria parasite growth, 96 h | P. falciparum luciferase reporter growth, 96 h | Potency, µM (series often up to 28.7 µM), usual class: inhibitors | actives 6.9% (n = 320,000)
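Two parasite generations (96 h, 37 C, 5% CO2) of compound exposure in infected erythrocytes (0.05% parasitemia, 2% hematocrit). Luciferase-reporter P. falciparum; decreased luminescence indicates inhibited growth, aimed at apicoplast-acting delayed death.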
Pf growth 48h: P. falciparum growth inhibition at 48 hours (one generation); P. falciparum luciferase growth in erythrocytes, 48 h; Potency, µM (titrated, usually from 28.7 µM), hits mostly inhibitors; actives 5.9% (n = 310,000); AID 504832
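In quantitative HTS format, infected erythrocytes bearing luciferase-reporter parasites were treated for a single generation at 37 C. Luminescence after adding detection reagent served as the growth measure.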
Cycloheximide cs: counter-screen for Shiga toxin inhibitors: cycloheximide protein synthesis inhibition; max response, %; AID 2314; actives 12% (n = 300,000); cell reporter, cycloheximide protein synthesis inhibition counterscreen; in the data active = max response mostly above about 13%, no sharp cut-off; inactive = mostly below about 14%; also: read at 38.3 µM for the half of the compounds with a filed dose
Shiga toxin inh: inhibitors of Shiga toxin in Vero cells; Vero cells, Shiga toxin protein synthesis inhibition reporter; inhibition, % at 38.7 µM; actives 9.2% (n = 290,000); in the data active = inhibition mostly above about 28%, no sharp cut-off; inactive = mostly below about 43%
LASV entry inh: inhibitors of Lassa virus binding or cell entry; Lassa virus pseudotype entry inhibition, cell reporter; actives 1.2% (n = 300,000); AID 540256; Potency, µM (top dose mostly 37.9 µM), most hits filed as inhibitors; calls by dose curve; tested in HEK293 cells; also: nearly all actives have a fitted effect of over 50% in size
Marburg entry inh: Marburg virus entry inhibition; Marburg virus pseudotyped entry inhibition, cell reporter; actives 1.8% (n = 300,000); Potency, µM (highest dose often 37.8 µM), actives largely listed as inhibitors; calls by dose curve; tested in HEK293 cells
Numbers stand for hits; 0 = inactive; ? = inconclusive; - = no result shown; [ ] = remark or other dose. Hits are enriched below; roughly 19% of the tested compounds scored in any of these assays. Unless noted, calls follow the shape of the dose curve; as a rule, active = well fitted inhibition curve with a large enough effect; inconclusive = small, poorly fitted or top-dose-only effect, or another doubt; inactive = no such curve, though single readings can be large or run the other way.

SMILES | Pf growth 96h | Pf growth 48h | Cycloheximide cs | Shiga toxin inh | LASV entry inh | Marburg entry inh
CCOC(=O)c1ccc(Nc2nc(C(=O)OCC)nc3ccccc23)cc1 | 0 | 9.28µM | 0 | 0 | ? | ?
Cc1ccc(SCC(=O)NCC2CCCO2)cc1 (centres undefined) | 0 | 0 | 0 | 0 | - | -
CCOC(=O)c1ccc(NCc2ccc3c(c2)OCO3)cc1 | 0 | 0 | 34.7 | 66.0 | 0 | 0
COc1ccc(NC(=O)c2ccc(Cl)c(S(=O)(=O)N3CCc4ccccc4C3)c2)cn1 | - | 1.9µM | 0 | 0 | ? | ?
Cn1c(=O)cc(SCC(=O)N2CCCC2)c2ccccc21 | 0 | 0 | 0 | 0 | 0 | 0
CCc1cc2cc(C(=O)Nc3ccc(C)cc3)sc2s1 | 2.33µM | ? | 0 | 0 | ? | 0
O=C(NC(=S)Nc1ccc2c(c1)OCCO2)c1cccc2ccccc12 | 0 | 0 | 37 | 76 | ? | 0
CCOC(=O)CSc1nc2cc(C)ccc2cc1C#N | ? | 0 | 41 | 100 | ? | ?
Cc1cc(C)c(S(=O)(=O)Nc2ccc(Cl)cn2)c(C)c1 | 0 | 10µM | 0 | 0 | 0 | 0
CCCOc1ccc(C(=O)Nc2cccc(NC(=O)c3cccc(Cl)c3)c2)cc1 | - | - | - | - | 0 | -
COc1ccc(C(=O)N/N=C/C2CC=CCC2)cc1OC (centres undefined) | 0 | 0 | 0 | 0 | 0 | 0
COc1ccccc1NC(=O)CCCn1c(=S)[nH]c2ccccc2c1=O | 0 | ? | 0 | 0 | - | -
O=C(OCC(=O)c1c[nH]c2ccccc12)c1ccco1 | 5.2µM | 0 | 68 | 88 | 0 | ?
CN(C)c1ccc(C=C2C=Cc3ccccc32)cc1 | - | - | - | - | 6.3µM | 0
COc1cc2nc(C3CCC3)nc(N3CCN(c4ccccc4OC)CC3)c2cc1OC | ? | 13µM | 0 | 0 | ? | ?
O=C(NC1CCCCCCC1)C1c2ccccc2C(=O)N1Cc1cccs1 (centres undefined) | ? | ? | 0 | 0 | ? | 0
CC(=O)Nc1nc2c(ncn2COCCOC(C)=O)c(=O)[nH]1 | 13µM | 0 | 0 | 0 | - | 0
Cn1c(CC(=O)Nc2ccccc2F)nnc1SCC(=O)N1CCOCC1 | 0 | 0 | 29.9 | 0 | 0 | 0
O=C(Nc1ccc(N2CCOCC2)cc1)c1cnccn1 | ? | 0 | 0 | 0 | 2.24µM | ?
Cc1ccc(NC(=O)CN2CCN(C(=O)c3ccco3)CC2)cc1S(=O)(=O)N(C)C | - | - | - | - | 0 | 0
Cc1ccc(SCc2nc(-c3cccnc3)no2)cc1 | 0 | 0 | 21.3 | 53.2 | 0 | 0
COc1ccc(CCCc2nnc(SCc3nc4ccccc4c(=O)[nH]3)n2C)cc1C | 0 | 0 | 0 | 0 | 0 | ?
NC(=O)[C@@H]1CCCNc2c(F)cc([N+](=O)[O-])cc2C(=O)N[C@@H](CO)C(=O)N[C@@H](Cc2ccc(O)cc2)C(=O)N1 | 0 | 0 | 0 | 0 | 0 | 0
COc1ccc(CN2CC(C(=O)N3CC(C)CC(C)C3)CC2=O)cc1 (centres undefined) | 3.7µM | 0 | 0 | 0 | - | -
Cc1cc(Oc2cc(N)cc([N+](=O)[O-])c2)ccc1Cl | 8.3µM | 0 | 0 | 0 | ? | 0
SMILES | Pf growth 96h | Pf growth 48h | Cycloheximide cs | Shiga toxin inh | LASV entry inh | Marburg entry inh
Cc1cc(C)cc(OCC(=O)Nc2cc(C)on2)c1 | 0 | 0 | 0 | 0 | 0 | 0
CNS(=O)(=O)c1ccc(NC(=S)Nc2ccc3c(c2)OCO3)cc1 | 0 | 0 | 29 | 55 | 0 | ?
O=C(CC(NC(=O)c1ccccc1Cl)c1ccccc1)NCCc1ccc(Cl)cc1 (centres undefined) | 0 | 0 | 0 | 0 | 0 | 0
O=C(CC1C(=O)NCCN1C(=O)Nc1ccc(F)cc1F)Nc1ccc(F)cc1 (centres undefined) | 0 | 0 | 0 | 0 | 0 | 0
COc1ccccc1C(=O)COC(=O)c1ccccc1O | 0 | 0 | 31 | 95 | 0 | 0
COc1cccc(/C=C(\C#N)c2nc3ccc(C)cc3[nH]2)c1OCC(=O)O | 0 | 0 | 26.6 | 40.2 | - | -
COc1ccc(NC(=O)C(=O)c2cn(CC(=O)N3CCCC3)c3ccccc23)c(OC)c1 | 0 | 0 | 0 | 0 | - | -
CC1(C)CC(=O)c2sc(N3CCCCC3)nc2C1 | 0 | 0 | 29 | 92 | ? | 0
S=C(Nc1ccc(Cl)cc1Cl)Nc1ccccc1Oc1ccccc1 | ? | ? | 0 | 0 | 0 | 0
COC(=O)c1ccc2nc(-c3cccc(N)c3)cn2c1 | 0 | 0 | 0 | 0 | ? | ?
O=C(NCc1ccc(F)cc1)c1cc2sccc2n1Cc1ccc(F)cc1 | 10µM | ? | 0 | 0 | - | -
O=C(CCc1nc(-c2ccc(Cl)cc2)no1)NCc1ccccc1CN1CCOCC1 | 0 | 0 | - | - | - | -
COc1ccc(CCNC(=O)c2cn(C)c3ccc(S(=O)(=O)N(C)C)cc3c2=O)cc1OC | - | - | - | - | 0 | 0
CN(C)CCNc1oc(/C=C/c2ccccc2)nc1C#N | 0 | 0 | 23 | 0 | 0 | ?
O=c1cc(-c2ccccc2)nc(SCc2nc(-c3ccc(Cl)cc3)no2)[nH]1 | - | - | - | - | 0 | -
Cc1cnc(NC(=O)Cc2c[nH]c3ccccc23)s1 | ? | 0 | 67.1 | 0 | ? | 0
Cc1cccc2nc(=S)n(C(=O)c3ccco3)n12 | 0 | 0 | 62 | 198 | 0 | ?
O=C(CNc1cccc(S(=O)(=O)N2CCCC2)c1)Nc1cccc(Br)c1 | 4.1µM | 5.2µM | - | - | ? | ?
CCc1ccc(CN(C)C(=O)c2cc(COc3ccc(OC)cc3Cl)on2)nc1 | 0 | 0 | 68 | 84 | ? | 0
O=C(Nc1ccccc1C(F)(F)F)c1ccccn1 | 0 | 0 | 32 | 0 | - | 0
CCCC(=O)N1CC(=O)Nc2ccc(C)cc2C1c1ccc(F)cc1 (centres undefined) | ? | ? | 0 | 0 | - | -
CCc1ccc(C(=O)c2cnc3ccc(OC)cc3c2N2CCN(CC)CC2)cc1 | 0 | 0 | 0 | 0 | - | -
Cc1ccc(C)c(CNC(=O)c2ccc3c(c2)nc2n3CCC(C)C2)c1 (centres undefined) | - | - | - | - | 0 | -
COc1ccc(C(=O)NC2CC2)cc1OC1CCN(Cc2cc(C)c(C)cc2C)CC1 | ? | ? | 0 | 0 | 0 | 0
CN(C)c1cc(N/N=C\c2ccccc2)nc(N(C)C)n1 | 0 | ? | 0 | 0 | - | -
SMILES | Pf growth 96h | Pf growth 48h | Cycloheximide cs | Shiga toxin inh | LASV entry inh | Marburg entry inh
NS(=O)(=O)c1ccc(CCNC(=O)CNC(=O)C2CCCCC2)cc1 | 12µM | 0 | 0 | 0 | 0 | 0
CCOC(=O)C1=C(C)N=c2s/c(=C3\C(=O)Nc4ccccc43)c(=O)n2C1c1ccc2c(c1)OCO2 (centres undefined) | - | 0 | 0 | 0 | 0 | 0
CC(=O)N1CCOc2cc(S(=O)(=O)Nc3c(C)cccc3C(C)C)c(Cl)cc21 | 5.2µM | 8.3µM | - | - | 0 | -
O=C(Nc1ccc2c(c1)OCO2)c1cc(-c2ccncc2)nc2ccccc12 | ? | ? | 18.7 | 0 | ? | ?
CN(C)c1ccc(-c2nnc(SCC3CCCO3)n2C)cc1 (centres undefined) | 0 | 0 | 44.2 | 80.3 | 0 | ?
CC(=O)N1CCC(N(CCN2CCOCC2)C(=S)Nc2cc(C)cc(C)c2)CC1 | ? | ? | 0 | 0 | 0 | 0
COc1ccc(OC)c(NC(=O)CSc2nnc(-c3ccco3)n2-c2ccc(C(=O)O)cc2)c1 | 0.41µM | 4.7µM | 0 | 0 | 0 | 0
COc1ccccc1CNC(=O)C(NC(=O)c1ccccc1C)C(C)C (centres undefined) | 0 | 0 | 0 | 0 | 0 | 0
